# In PubChem BioAssay (NCATS):
# Results filed as inconclusive are left out. A call without a number means that no potency is given here. Calls of active or inactive are those of the source. Unless noted, the call rests on the fitted dose curve; in most records, active means well fitted curve in the direction sought with a large enough effect in the repeat runs; inconclusive means weak or mixed curves; inactive means no such curve, though single readings can be large; an effect the other way counts as inactive or inconclusive.
# Key:
# [1] = biological target: Cytochrome P450 2D6 (Homo sapiens) (UniProt P10635); assay: Cytochrome P450 family 2 subfamily D member 6 (CYP2D6) small molecule antagonists: luciferase biochemical (cell-free) qHTS assay (AID 1645840); further: nearly all actives have a fitted effect of over 55% in size; further: potency means the concentration at half of the fitted maximal effect
# Cytochrome P450 2D6 (Homo sapiens), sequence (P10635 whole entry, looked up): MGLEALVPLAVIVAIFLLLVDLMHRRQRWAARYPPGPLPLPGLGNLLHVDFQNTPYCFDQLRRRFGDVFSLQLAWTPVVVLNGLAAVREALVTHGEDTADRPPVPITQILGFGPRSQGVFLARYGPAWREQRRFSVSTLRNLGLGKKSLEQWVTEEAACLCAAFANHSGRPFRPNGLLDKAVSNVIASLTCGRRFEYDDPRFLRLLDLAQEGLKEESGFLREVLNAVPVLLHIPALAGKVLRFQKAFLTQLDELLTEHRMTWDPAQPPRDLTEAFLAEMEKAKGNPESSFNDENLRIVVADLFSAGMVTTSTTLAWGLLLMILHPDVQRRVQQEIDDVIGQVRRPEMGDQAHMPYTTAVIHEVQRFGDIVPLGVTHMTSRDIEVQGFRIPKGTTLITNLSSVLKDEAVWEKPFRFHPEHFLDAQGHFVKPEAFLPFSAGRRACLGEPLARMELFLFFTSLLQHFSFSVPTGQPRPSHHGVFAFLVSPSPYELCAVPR
# Outline: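 P450-Glo luminescent screen: recombinant CYP2D6 enzyme–proluciferin substrate mix preincubated with compound 10 min at room temperature, then NADPH regeneration added for 1 h at room temperature. Detection reagent added for 20 min; luciferin light read as relative luminescence units.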
# [2] = biological target: Cytochrome P450 2C9 (Homo sapiens) (UniProt P11712); assay: Cytochrome P450 family 2 subfamily C member 9 (CYP2C9) small molecule antagonists: luciferase biochemical (cell-free) qHTS assay (AID 1645842); further: nearly all actives have a fitted effect of over 55% in size; further: potency means the concentration at half of the fitted maximal effect
# Cytochrome P450 2C9 (Homo sapiens), sequence (P11712 whole entry, looked up): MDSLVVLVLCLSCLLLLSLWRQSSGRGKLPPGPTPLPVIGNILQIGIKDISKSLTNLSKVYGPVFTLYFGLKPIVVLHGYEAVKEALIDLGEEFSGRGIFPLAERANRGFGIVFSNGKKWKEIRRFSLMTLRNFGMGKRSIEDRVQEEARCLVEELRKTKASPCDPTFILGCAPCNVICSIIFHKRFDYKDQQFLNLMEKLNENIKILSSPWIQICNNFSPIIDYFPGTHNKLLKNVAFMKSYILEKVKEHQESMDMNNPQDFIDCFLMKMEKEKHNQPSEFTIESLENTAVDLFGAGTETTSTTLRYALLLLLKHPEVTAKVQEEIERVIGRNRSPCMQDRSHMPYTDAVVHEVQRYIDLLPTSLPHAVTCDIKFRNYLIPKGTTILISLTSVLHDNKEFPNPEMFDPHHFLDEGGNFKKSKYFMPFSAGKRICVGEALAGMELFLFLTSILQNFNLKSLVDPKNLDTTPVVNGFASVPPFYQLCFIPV
# Outline: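 Luminescence, after 20 min with luciferin detection reagent, reflected CYP2C9 turnover during a 1 h NADPH-driven reaction at 37C. Enzyme-substrate mix contained 0.4% bovine serum albumin and was preincubated with compound 10 min at room temperature.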
# [3] = biological target: Cytochrome P450 3A4 (Homo sapiens) (UniProt P08684); assay: Cytochrome P450 family 3 subfamily A member 4 (CYP3A4) small molecule antagonists: luciferase qHTS assay (AID 1645841); further: nearly all actives have a fitted effect of over 45% in size
# Cytochrome P450 3A4 (Homo sapiens), sequence (P08684 whole entry, looked up): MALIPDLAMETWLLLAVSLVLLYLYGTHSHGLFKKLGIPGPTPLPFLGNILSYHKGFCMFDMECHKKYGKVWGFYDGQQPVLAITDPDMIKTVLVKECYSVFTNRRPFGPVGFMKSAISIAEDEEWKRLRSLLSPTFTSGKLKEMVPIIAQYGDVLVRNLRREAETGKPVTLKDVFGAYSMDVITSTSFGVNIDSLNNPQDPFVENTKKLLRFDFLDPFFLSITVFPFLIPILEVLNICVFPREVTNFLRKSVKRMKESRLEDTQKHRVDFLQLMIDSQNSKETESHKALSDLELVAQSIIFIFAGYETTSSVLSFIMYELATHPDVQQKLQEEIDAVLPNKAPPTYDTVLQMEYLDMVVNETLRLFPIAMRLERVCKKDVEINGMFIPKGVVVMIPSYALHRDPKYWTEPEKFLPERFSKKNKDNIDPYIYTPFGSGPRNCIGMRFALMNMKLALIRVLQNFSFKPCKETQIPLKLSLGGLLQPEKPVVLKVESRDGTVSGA
# Outline: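 Luminescent CYP3A4 activity readout: compounds plus enzyme-substrate mix 10 min at room temperature, reaction started with NADPH regenerating system for 1 h, stopped with detection reagent, read after 20 min. Ketoconazole served as control.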
# [4] = Primary qHTS for inhibitors of nuclear receptor binding SET domain protein 2 (NSD2) in an isogenic RCH-ACV NSD2 p.E1099K mutant (9B) (AID 1645876; active means well fitted curve in the direction sought with a large enough effect; an effect the other way counts as inactive or inconclusive; further: nearly all actives have a fitted effect of over 70% in size)
# [5] = Primary qHTS for inhibitors of nuclear receptor binding SET domain protein 2 (NSD2) in an RCH-ACV wild type WT cells (2C) (AID 1645877; active means well fitted curve in the direction sought with a large enough effect; an effect the other way counts as inactive or inconclusive; further: nearly all actives have a fitted effect of over 70% in size; further: potency means the concentration at half of the fitted maximal effect)
# [6] = biological target: Rap guanine nucleotide exchange factor 3 (Homo sapiens) (UniProt O95398); assay: Confirmatory qHTS for antagonist of cAMP-regulated guanine nucleotide exchange factor 3 (EPAC1) (AID 1645880; active means well fitted curve in the direction sought with a large enough effect; an effect the other way counts as inactive or inconclusive; further: nearly all actives have a fitted effect of over 55% in size)
# Rap guanine nucleotide exchange factor 3 (Homo sapiens), sequence (O95398 whole entry, looked up): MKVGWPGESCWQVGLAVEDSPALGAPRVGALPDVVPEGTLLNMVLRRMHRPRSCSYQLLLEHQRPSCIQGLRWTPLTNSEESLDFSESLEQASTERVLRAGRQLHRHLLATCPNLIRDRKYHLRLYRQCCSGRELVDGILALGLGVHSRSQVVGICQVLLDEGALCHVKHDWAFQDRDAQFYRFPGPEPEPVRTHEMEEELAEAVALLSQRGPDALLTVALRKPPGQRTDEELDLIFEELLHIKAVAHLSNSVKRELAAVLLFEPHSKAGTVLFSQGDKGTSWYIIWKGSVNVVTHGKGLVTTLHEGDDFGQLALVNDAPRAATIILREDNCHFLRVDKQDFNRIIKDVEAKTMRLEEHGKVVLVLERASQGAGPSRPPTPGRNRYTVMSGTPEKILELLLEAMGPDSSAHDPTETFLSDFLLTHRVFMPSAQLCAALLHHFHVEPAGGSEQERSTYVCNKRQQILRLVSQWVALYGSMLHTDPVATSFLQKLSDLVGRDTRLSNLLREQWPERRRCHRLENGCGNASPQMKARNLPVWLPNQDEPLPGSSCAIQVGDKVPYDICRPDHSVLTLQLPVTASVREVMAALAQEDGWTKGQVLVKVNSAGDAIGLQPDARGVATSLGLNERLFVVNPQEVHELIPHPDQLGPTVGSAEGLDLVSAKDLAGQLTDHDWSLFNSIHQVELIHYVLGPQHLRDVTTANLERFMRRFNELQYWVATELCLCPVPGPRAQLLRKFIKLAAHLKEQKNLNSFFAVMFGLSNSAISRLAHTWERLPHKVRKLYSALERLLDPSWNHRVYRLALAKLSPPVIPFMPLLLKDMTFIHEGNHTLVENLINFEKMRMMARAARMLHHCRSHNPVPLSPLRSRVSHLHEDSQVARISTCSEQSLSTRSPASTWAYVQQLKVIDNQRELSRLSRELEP
# Outline: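 Nucleotide exchange uses 100 nM EPAC1, 250 nM RAP1B-BODIPY-GDP and 50 uM GDP, with compounds in a concentration-titration series. After 5 min at room temperature, fluorescence (480 nm ex/540 nm em) is read every 5 min for 30 min. Data are normalized to control ATA and DMSO.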
# [7] = biological target: Rap guanine nucleotide exchange factor 3 (Homo sapiens) (UniProt O95398); assay: Confirmatory qHTS for agonist of cAMP-regulated guanine nucleotide exchange factor 3 (EPAC1) (AID 1645881; active means well fitted curve in the direction sought with a large enough effect; an effect the other way counts as inactive or inconclusive;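 further: EPAC1 catalysed release of BODIPY-GDP from Rap1B seen as fluorescence loss; nearly all actives have a fitted effect of over 75% in size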)
# [8] = biological target: Rap guanine nucleotide exchange factor 4 (Homo sapiens) (UniProt Q8WZA2); assay: Confirmatory qHTS for agonist of cAMP-regulated guanine nucleotide exchange factor 4 (EPAC2) (AID 1645884; active means well fitted curve in the direction sought with a large enough effect; an effect the other way counts as inactive or inconclusive;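 further: nucleotide exchange releases bodipy-GDP from Rap1 and this lowers its fluorescence; nearly all actives have a fitted effect of over 65% in size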)
# Rap guanine nucleotide exchange factor 4 (Homo sapiens), sequence (Q8WZA2 whole entry, looked up): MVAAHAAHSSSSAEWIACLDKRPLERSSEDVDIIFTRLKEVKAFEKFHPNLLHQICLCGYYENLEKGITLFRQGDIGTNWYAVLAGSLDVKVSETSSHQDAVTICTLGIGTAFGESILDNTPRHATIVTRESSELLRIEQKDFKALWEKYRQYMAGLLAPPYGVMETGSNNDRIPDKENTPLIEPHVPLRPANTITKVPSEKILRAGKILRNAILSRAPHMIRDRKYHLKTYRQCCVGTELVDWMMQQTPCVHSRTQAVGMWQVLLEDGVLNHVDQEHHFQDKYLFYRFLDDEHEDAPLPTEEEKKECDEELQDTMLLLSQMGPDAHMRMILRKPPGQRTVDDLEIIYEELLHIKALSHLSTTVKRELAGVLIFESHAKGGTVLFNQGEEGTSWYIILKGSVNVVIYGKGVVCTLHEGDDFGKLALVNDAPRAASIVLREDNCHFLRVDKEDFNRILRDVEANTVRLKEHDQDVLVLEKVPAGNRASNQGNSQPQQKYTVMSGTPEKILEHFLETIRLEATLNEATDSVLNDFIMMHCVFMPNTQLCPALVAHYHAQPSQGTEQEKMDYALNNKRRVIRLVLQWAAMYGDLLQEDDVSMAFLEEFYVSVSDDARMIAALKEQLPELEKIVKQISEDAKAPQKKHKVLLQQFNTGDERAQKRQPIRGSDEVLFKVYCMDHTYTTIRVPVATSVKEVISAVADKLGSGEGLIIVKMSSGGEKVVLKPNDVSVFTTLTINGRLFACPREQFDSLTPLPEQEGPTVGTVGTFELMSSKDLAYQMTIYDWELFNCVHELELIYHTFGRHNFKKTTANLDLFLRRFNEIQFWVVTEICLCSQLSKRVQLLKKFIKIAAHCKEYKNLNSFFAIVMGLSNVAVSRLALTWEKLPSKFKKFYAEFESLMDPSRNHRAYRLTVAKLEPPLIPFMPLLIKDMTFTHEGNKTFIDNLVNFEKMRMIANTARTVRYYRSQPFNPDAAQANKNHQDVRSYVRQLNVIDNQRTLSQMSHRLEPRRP
smiles,measurement,setting,value
CC(CC=O)CCCC(C)(C)O (stereo unspecified),Potency,[1],inactive
C[C@@](Cc1ccc(O)c(O)c1)(NN)C(=O)O,Potency,[1],inactive
CCOC(=O)C1=C(COCCN)NC(C)=C(C(=O)OC)C1c1ccccc1Cl (stereo unspecified),Potency,[1],16.9 µM (active)
same,Potency,[2],2.68 µM (active)
CCN(CC)C(=O)c1cccnc1,Potency,[1],inactive
same,Potency,[2],inactive
CCOc1ccc(S(=O)(=O)O)c2cccnc12,Potency,[1],inactive
same,Potency,[2],inactive
NC(=S)N=Nc1ccc(NN=C(N)N)cc1,Potency,[1],10.7 µM (active)
same,outcome,[3],inactive
same,Potency,[2],15.1 µM (active)
CCCCC(O)c1ccccc1 (stereo unspecified),Potency,[1],inactive
O=S(=O)(O)CC(S)CS (stereo unspecified),Potency,[1],inactive
CC12CCC(C[N+](C)(CCC[N+](C)(C)C)C1)C2(C)C (stereo unspecified),Potency,[1],inactive
same,Potency,[2],inactive
FCOC(C(F)(F)F)C(F)(F)F,Potency,[1],inactive
same,Potency,[2],inactive
Cc1ncc(C[n+]2csc(CCO)c2C)c(N)n1,Potency,[1],inactive
same,outcome,[3],inactive
same,Potency,[2],inactive
CC(=O)Oc1cc(C(F)(F)F)ccc1C(=O)O,Potency,[1],inactive
same,outcome,[3],inactive
c1ccc2ccccc2c1,Potency,[1],inactive
same,Potency,[2],inactive
C/C=C/C=C/C(=O)O,Potency,[1],inactive
same,Potency,[2],inactive
Nc1ccc(N=Nc2ccccc2)c(N)n1,Potency,[1],17.4 µM (active)
same,Potency,[2],13.8 µM (active)
S=C=Nc1ccc(N=C=S)cc1,Potency,[1],inactive
same,Potency,[2],inactive
C=CCCCCCCCCC(=O)OC,Potency,[1],inactive
same,Potency,[2],inactive
COC(=O)[C@@H](N)CS,Potency,[1],inactive
same,Potency,[2],9.52 µM (active)
O=C(OCc1ccccc1)c1cccnc1,Potency,[1],inactive
C[C@H](O)CN(C)C,Potency,[1],inactive
same,Potency,[2],inactive
CCN1C(=O)NC(c2ccccc2)C1=O (stereo unspecified),Potency,[1],inactive
CN(C)c1ccc(C(=C2C=CC(=[N+](C)C)C=C2)c2c(O)c(S(=O)(=O)[O-])cc3cc(S(=O)(=O)O)ccc23)cc1,Potency,[1],15.1 µM (active)
N=C(N)n1cccn1,Potency,[1],inactive
same,outcome,[3],inactive
same,Potency,[2],inactive
CCCOc1cc(N)ccc1C(=O)OCCN(CC)CC,Potency,[1],3.38 µM (active)
O=P(O)(O)OP(=O)(O)O,Potency,[1],inactive
c1ccc(-n2cnnn2)cc1,Potency,[1],inactive
same,Potency,[2],inactive
CCN(CC)CCOCCOC(=O)C(CC)(CC)c1ccccc1,Potency,[1],3.01 µM (active)
C=CC1=C(C(=O)O)N2C(=O)[C@@H](NC(=O)/C(=N\O)c3csc(N)n3)[C@H]2SC1 (stereo in doubt),Potency,[1],inactive
same,outcome,[3],inactive
same,Potency,[2],inactive
COC(=O)CCC[N+](C)(C)C,Potency,[1],inactive
same,Potency,[2],inactive
CC(CCc1ccc(O)cc1)NCC(O)c1ccc(O)cc1 (stereo unspecified),Potency,[1],6.74 µM (active)
same,Potency,[2],inactive
COc1ccc2nc(NC(=O)Nc3ccccc3)sc2c1,Potency,[1],inactive
same,Potency,[2],13.8 µM (active)
Cc1cccc(C)c1NC(=O)C1CCCCN1C (stereo unspecified),Potency,[1],9.52 µM (active)
same,Potency,[2],inactive
CC(C)=CCC/C(C)=C/CC/C(C)=C/CC/C=C(\C)CC/C=C(\C)CCC=C(C)C,Potency,[1],inactive
CN1C(=O)OC(C)(C)C1=O,Potency,[1],inactive
Nc1nc(=O)n([C@@H]2CS[C@H](CO)O2)cc1F,Potency,[1],inactive
same,Potency,[2],inactive
CC[C@H]1OC(=O)[C@H](C)[C@@H](O[C@H]2C[C@@](C)(OC)[C@@H](O)[C@H](C)O2)[C@H](C)[C@@H](O[C@@H]2O[C@H](C)C[C@H](N(C)C)[C@H]2O)[C@](C)(O)C[C@@H](C)CN(C)[C@H](C)[C@@H](O)[C@]1(C)O,Potency,[1],inactive
same,Potency,[2],inactive
same,Potency,[4],inactive
same,Potency,[5],inactive
CCCC(=O)O,Potency,[1],inactive
same,Potency,[2],inactive
CCCCC(=O)O[C@H]1CC[C@H]2[C@@H]3CCc4cc(O)ccc4[C@H]3CC[C@]12C,Potency,[1],inactive
same,Potency,[2],19 µM (active)
same,outcome,[6],inactive
same,outcome,[7],inactive
same,outcome,[8],inactive
CC[C@H]1OC(=O)C[C@@H](O)[C@H](C)[C@@H](O[C@@H]2O[C@H](C)[C@@H](O[C@H]3C[C@@](C)(O)[C@@H](O)[C@H](C)O3)[C@H](N(C)C)[C@H]2O)[C@@H](CC=O)C[C@@H](C)C(=O)/C=C/C(C)=C/[C@@H]1CO[C@@H]1O[C@H](C)[C@@H](O)[C@@H](OC)[C@H]1OC,Potency,[1],inactive
same,Potency,[2],inactive
CO[C@H]1O[C@@H]2O[C@@]3(C)CC[C@H]4[C@H](C)CC[C@@H]([C@H]1C)[C@@]24OO3,Potency,[1],inactive
same,Potency,[2],39.8 µM (active)
O=S(=O)(O)CCCS(=O)(=O)O,Potency,[1],inactive
same,Potency,[2],inactive
O=C1CCC(=O)N1CO,Potency,[1],inactive
same,Potency,[2],inactive
C=C1CC[C@H](O)CC1=C/C=C1\CCC[C@]2(C)[C@@H]([C@H](C)/C=C/[C@H](C)C(C)C)CC[C@@H]12,Potency,[1],inactive
same,Potency,[2],16.9 µM (active)
same,Potency,[5],20.5 µM (active)
Cc1c(C)c2c(c(C)c1OC(=O)CCC(=O)O)CC[C@@](C)(CCC[C@H](C)CCC[C@H](C)CCCC(C)C)O2,Potency,[2],21.3 µM (active)
C[C@]12CC[C@@H]3c4ccc(OC(=O)c5ccccc5)cc4CC[C@H]3[C@@H]1CC[C@@H]2O,Potency,[1],inactive
same,Potency,[5],inactive
CCOC(C)OCC,Potency,[1],inactive
same,Potency,[2],inactive
CCCCCCCCCCCCCCCCCC[N+](C)(C)CCC[Si](OC)(OC)OC,Potency,[1],15.1 µM (active)
same,Potency,[2],inactive
